The results in this text go back to PubChem BioAssay (NCI).

SMILES strings stand for the structures. Values joined by “and” are separate entries in the source; they are usually repeats but may differ in a detail not shown here. Equal values may be shown once. About 83,000 compounds went through this panel and 20% of them were active in at least one assay; those are over-represented in the sample as a whole.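 Activity criterion: percent growth below 10, measured after cells in 96-well plates were exposed to a single compound concentration for 48 hours.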 A number with no mark means an inactive call. Active and inactive are the calls of the source.

The assay relates to MDA-MB-468 breast. The experiment in a line: NCI-60 one-dose screen, 48 h (100 = growth as untreated, 0 = no growth, -100 = all killed). The settings on record: 10 µM unless noted.
On to `Clc1cccc(-c2cc(-c3ccc4c(c3)OCCO4)[nH]n2)c1`, for which the growth was 6.54% [25 µM] (active).
For `CCC(NC(c1cc2cccc3ccc4cccc1c4c32)c1nnnn1C(C)(C)C)C1CCCCC1` (stereo not given), the growth is 7.35% (active).
The value for `COc1cc(NCCCCCN)c2ncccc2c1` was 114%; that for `CC(C)C(NC(=O)C1(NC(=O)OCc2ccccc2)CCCC1)C(=O)O` (stereo not given) was 112%.
The same measure for `N#Cc1c2c(nn(-c3ccccc3)c1=O)C(O)=C([N+](=O)[O-])C(c1ccccc1)C2` (stereo not given): 64.1%; for `O=S1(=O)OC(c2ccc(O)c(Cl)c2)(c2ccc(O)c(Cl)c2)c2ccccc21`: 114%; for `CCn1cnc(C[C@H](NC(=O)[C@@H](NC(=O)Nc2cc(C(F)(F)F)cc(C(F)(F)F)c2)C(C)(C)C)C(=O)OC)c1`: -75.6% [100 µM] (active).
The same measure for `c1cc[n+](C2c3ccccc3C([n+]3ccccc3)c3ccccc32)cc1` (stereo not given): -37.4% (active); for `Cc1onc(-c2ccccc2Cl)c1C(=O)N[C@@H]1C(=O)N2[C@@H]1SC(C)(C)[C@@H]2C(=O)O`: 109%; for `COc1ccc(C=Nc2c(C(=O)Nc3cccc(Cl)c3C)sc3nc(C)c(C(=O)/C=C/c4ccc(OC)cc4)cc23)cc1`: 17.3%.
Take `CC1(C)[C@@H](OC(=O)CCC(=O)O)CC[C@]2(C)[C@H]3C(=O)C=C4[C@@H]5C[C@@](C)(C(=O)O)CC[C@]5(C)CC[C@@]4(C)[C@]3(C)CC[C@@H]12`: the growth is -0.77% (active).
The value for `CCOc1nc(-c2ccccc2)cc2c(O)c(C(=O)O)[nH]c(=O)c12` was 96.2%; that for `COc1ccc(/C(=C(\c2ccccc2)[N+](=O)[O-])c2ccc(OCCN3CCCC3)cc2)cc1` was 68.1%; that for `COc1cc2nc(-c3cnc(N(C)C)nc3)nc(NC3CCN(Cc4ccccc4)CC3)c2cc1OC` was -72.1% (active).
As to `O=C(O)c1cccc(Br)c1`, the growth is 104% and 101%.
With `c1ccc(Cn2cnc3ccc(-c4nc(-c5ccc6c(c5)ncn6C5CCCCC5)cn5ccnc45)cc32)cc1`, the growth was -35.7% (active).
The value for `O=C1Nc2ccccc2C12Nc1cc(Cl)ccc1S2` (stereo not given) was 105%.
The same measure for `COc1ccc(C2=C/C(=C\c3ccc(Cl)cc3)C(=O)NN2C(=S)NN)cc1`: 82.7%.
`NC(N)=NC(N)=Nc1ccccc1-c1ccccc1`: the growth was 109%.
The same measure for `COc1ccc(C(OCC2OC(n3ccc(NC(=O)c4ccccc4)nc3=O)C(O)C2O)(c2ccccc2)c2ccccc2)cc1` (stereo not given): 45.9%; for `CCCCCCNC(=O)Oc1ccc(/C(=C(\C)c2ccccc2)c2ccc(OCCN(CC)CC)cc2)cc1`: 74.9%.
The same measure for `CCCCC(=O)c1ccco1`: 95.1%.
As for `CCCCCC/C=C\CCCCCCCCOc1ccc(CCOP(=O)(O)OCC[N+](C)(C)C)cc1`, the growth was 85.5%.
The value for `O=C(Nc1ccc(F)cc1)c1cc2ccccc2cc1O` was 60.8%; that for `CCOC(=O)C1=NN(c2ccccc2)C2=NC(=O)/C(=C\c3cn(-c4ccccc4)nc3-c3cc4ccccc4o3)C(=O)N12` was 111%.
The value for `COC(=O)CCCCN=Cc1c(O)c(O)c(C(C)C)c2cc(C)c(-c3c(C)cc4c(C(C)C)c(O)c(O)c(C=NCCCCC(=O)OC)c4c3O)c(O)c12` was 18.6%; that for `O=C(O)CCCCc1ccc([N+](=O)[O-])cc1` was 107% and 115%; that for `NCCCn1c2c(c3cc(-c4ccn[nH]4)ccc3c1=O)C(=O)c1ccccc1-2` was 62.6%.
The value for `CCCCc1nc(Cl)c(CO)n1Cc1ccc(-c2ccccc2-c2nn[nH]n2)cc1` was 96.4%.
With `CN1CCN(c2ccc(Nc3nc(NCCNS(=O)(=O)c4ccccc4)c4sccc4n3)cc2)CC1`, the growth is 90.5%.
The same measure for `CNC(=O)c1c(I)c(NC(C)=O)c(I)c(C(=O)O)c1I`: 102%; for `C=CCOc1ccc(/C(Cl)=N/N=C(\Cl)c2cc(OC)c(OC)c(OC)c2)cc1`: 23.3%.
The value for `COc1ccc2nc(Cl)c(/C=C/C(=O)c3ccc(NC(=O)CSc4nnc(-c5ccc(Cl)c(Cl)c5)n4-c4ccccc4)cc3)cc2c1` was 98.2%.
The same measure for `COc1ccc2[nH]cc(/C=C3/C(=O)Nc4ccc(F)cc43)c2c1`: 79.1%; for `Cc1c(C(N)=O)sc2nc(C)n(/N=c3\scc(-c4ccccc4)n3Cc3ccccc3)c(=O)c12`: 79.9%; for `CCOc1cccc(/C=N/NC(=O)c2ccc(Nc3ccnc(C(F)(F)F)c3)cc2)c1O`: -20.9% (active).
Regarding `CS(=O)(=O)c1ccc(C(=O)N/N=C/c2ccccc2Cl)cc1`, the growth is 96.1%.
The same measure for `COc1ccc(C(=O)c2cc(C)c(OC)c(C)c2)c(OC)c1NC(C)=O`: 12.4%; for `c1nc(SC2=NCCN2)c2[nH]cnc2n1`: 14.7%; for `Cn1cc(-c2nnc(N)nc2-c2c[nH]c3ccc(F)cc23)c2cc(F)ccc21`: -15.1% (active).
